Reference: PubChem BioAssay (NCI)
The panel holds about 79,000 compounds, 15% with a hit somewhere; the sample as a whole holds those more often. The source made the active and inactive calls. Rule as the data show it: active = growth inhibition above about 70%; inactive = the rest.

Experiments:
[1] = NCI Yeast Anticancer Drug Screen. Data for the rad52 strain (AID 147);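 also: 0% = growth of vehicle-treated control cultures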; conditions: S. cerevisiae rad52 mutant growth inhibition, active compounds read high
Method in brief: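 Inhibition of yeast growth, referenced to vehicle controls, was the measured output for a strain with defective DNA damage repair.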

[2] = NCI Yeast Anticancer Drug Screen. Data for the rad50EPP+ strain (AID 151);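 also: 0% = growth of vehicle-treated control cultures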; conditions: S. cerevisiae rad50 mutant strain, active compounds read high
Method in brief: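 Genetically defined yeast (rad50EPP+, DNA damage repair alteration) is grown with compound, and inhibition of growth is expressed relative to vehicle-treated controls.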

[3] = NCI Yeast Anticancer Drug Screen. Data for the mgt1 strain (AID 153); conditions: S. cerevisiae mgt1 mutant growth inhibition, active compounds read high
Method in brief: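 In the mgt1 strain, test compounds were added and growth inhibition was determined relative to vehicle-treated controls.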

[4] = NCI Yeast Anticancer Drug Screen. Data for the rad50 strain (AID 155);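 also: 0% = growth of vehicle-only cultures of the same strain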; conditions: S. cerevisiae rad50 strain growth inhibition, active compounds read high
Method in brief: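 Cells are treated with compound, grown, and their growth is then scored against vehicle-only cultures of the same repair-deficient yeast strain.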

[5] = NCI Yeast Anticancer Drug Screen. Data for the mec2-1 strain (AID 157); conditions: S. cerevisiae mec2-1 strain, active compounds read high
Method in brief: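 Each compound was tested on mec2-1 yeast, a strain altered in DNA damage repair or cell cycle control. Growth inhibition is reported relative to vehicle.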

[6] = NCI Yeast Anticancer Drug Screen. Data for the rad14 strain (AID 159);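 also: 0% = growth of vehicle-treated control cultures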; conditions: S. cerevisiae rad14 strain growth inhibition, active compounds read high
Method in brief: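 Readout: yeast growth inhibition, referenced to vehicle-only cultures. Strain bears a defined alteration in DNA damage repair.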

[7] = NCI Yeast Anticancer Drug Screen. Data for the sgs1 mgt1 strain (AID 161);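 also: 0% = growth of cultures given vehicle only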; conditions: S. cerevisiae sgs1 mgt1 strain, active compounds read high
Method in brief: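 Mutant yeast exposed to compound; growth scored against vehicle-only wells.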

[8] = NCI Yeast Anticancer Drug Screen. Data for the CLN2oe strain (AID 163);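 also: 0% = growth of vehicle-only control cultures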; conditions: S. cerevisiae CLN2oe strain, active compounds read high
Method in brief: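 First, the altered yeast strain was treated with each compound; second, its growth was measured; finally, inhibition was derived by comparison with vehicle controls.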

[9] = NCI Yeast Anticancer Drug Screen. Data for the cln2 rad14 strain (AID 165);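 also: 0% = growth equal to vehicle treated cultures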; conditions: S. cerevisiae cln2 rad14 strain, active compounds read high
Method in brief: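 Test compounds were added to cln2 rad14 yeast cultures; inhibition of growth was then determined by comparison with vehicle treatment.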

[10] = NCI Yeast Anticancer Drug Screen. Data for the bub3 strain (AID 167); conditions: S. cerevisiae bub3 mutant strain, active compounds read high
Method in brief: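 Part of a panel of yeast mutants defective in DNA damage repair or cell cycle regulation. Each strain is grown with compound, and inhibition is calculated relative to solvent-treated cultures.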

[11] = NCI Yeast Anticancer Drug Screen. Data for the wt2 strain (AID 169);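 also: 0% = growth of vehicle-treated yeast cultures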; conditions: S. cerevisiae wt2 strain growth inhibition, active compounds read high
Method in brief: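 The panel's yeast strains carry defined changes in DNA repair or cell cycle genes. Each strain is grown with compound, and growth loss is scored relative to vehicle.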

[12] = NCI Yeast Anticancer Drug Screen. Data for the mlh1 strain (AID 171);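 also: 0% = growth of vehicle-treated control cultures of the same strain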; conditions: S. cerevisiae mlh1 strain growth inhibition, active compounds read high
Method in brief: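 Inhibition values reflect reduced yeast growth in the presence of compound, referenced to vehicle controls, using a strain chosen for its alteration in DNA repair or cell cycle control.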

[13] = NCI Yeast Anticancer Drug Screen. Data for the sgs1 strain (AID 173);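 also: 0% = growth of vehicle-only control cultures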; conditions: S. cerevisiae sgs1 mutant, active compounds read high
Method in brief: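 Vehicle-treated cultures served as reference for growth inhibition of a yeast strain altered in DNA damage repair or cell cycle control after compound exposure.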

[14] = NCI Yeast Anticancer Drug Screen. Data for the mlh1 rad18 strain (AID 175); conditions: S. cerevisiae mlh1 rad18 strain growth inhibition, active compounds read high
Method in brief: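 Inhibition values reflect reduced growth of mutant yeast versus vehicle-treated controls following compound exposure; the mutations affect DNA damage repair.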

[15] = NCI Yeast Anticancer Drug Screen. Data for the rad18 strain (AID 177); conditions: S. cerevisiae rad18 mutant growth inhibition, active compounds read high
Method in brief: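 Steps: expose repair-mutant yeast to compound; measure growth; express as inhibition relative to vehicle control.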

[16] = NCI Yeast Anticancer Drug Screen. Data for the wt1 strain (AID 149);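 also: 0% = growth of vehicle-treated wt1 cultures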; conditions: S. cerevisiae wt1 strain (SPY 50644) growth inhibition, active compounds read high
Method in brief: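 The wt1 strain was treated with compounds, and growth was compared with vehicle-treated cultures to give inhibition.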

[17] = at 5.0 µM (retest, dose inferred, filed as 0.5)
[18] = at 50.0 µM (retest, dose inferred, filed as 5.0)

Measured: growth inhibition

Cc1nc(-c2cc3cc([N+](=O)[O-])ccc3oc2=O)cs1
active: [1]; at 100.0 µM 97% | [2]; at 33.0 µM 81% | [2]; at 100.0 µM 99% | [3]; at 100.0 µM 89% | [4]; [18] 84% | [4]; at 50.0 µM 89.9% | [4]; at 100.0 µM 94% | [5]; [18] 100% | [5]; at 50.0 µM 94.2% | [5]; at 100.0 µM 94% | [6]; at 100.0 µM 96% | [7]; at 50.0 µM 89.3% | [8]; at 100.0 µM 81% | [10]; at 50.0 µM 89.4% | [10]; at 100.0 µM 92% | [11]; at 100.0 µM 99% | [12]; at 100.0 µM 98% | [13]; at 100.0 µM 99% | [14]; [18] 91% | [15]; at 100.0 µM 94%
inactive: [1]; at 1.2 µM 13% | [1]; at 3.7 µM 39% | [1]; at 11.0 µM 47% | [1]; at 33.0 µM 65% | [2]; at 1.2 µM -7% | [2]; at 3.7 µM 26% | [2]; at 11.0 µM 57% | [3]; at 1.2 µM -1% | [3]; at 3.7 µM 6% | [3]; at 11.0 µM 5% | [3]; at 33.0 µM 25% | [4]; at 1.2 µM 20% | [4]; at 3.7 µM 17% | [4]; [17] 17% | [4]; at 11.0 µM 23% | [4]; at 33.0 µM 42% | [5]; at 1.2 µM -15% | [5]; at 3.7 µM -3% | [5]; [17] 18% | [5]; at 11.0 µM 3% | [5]; at 33.0 µM 16% | [6]; at 1.2 µM -1% | [6]; at 3.7 µM 6% | [6]; at 11.0 µM 13% | [6]; at 33.0 µM 25% | [7]; [17] 13% | [7]; [18] 46% | [8]; at 1.2 µM -22% | [8]; at 3.7 µM 3% | [8]; at 11.0 µM 8% | [8]; at 33.0 µM 20% | [9]; [17] 2% | [9]; [18] 13% | [9]; at 50.0 µM 59.4% | [10]; at 1.2 µM -15% | [10]; at 3.7 µM -2% | [10]; [17] -15% | [10]; at 11.0 µM -1% | [10]; at 33.0 µM 3% | [10]; [18] 60% | [11]; at 1.2 µM -42% | [11]; at 3.7 µM -24% | [11]; at 11.0 µM -11% | [11]; at 33.0 µM 28% | [12]; at 1.2 µM -2% | [12]; at 3.7 µM -12% | [12]; at 11.0 µM 10% | [12]; at 33.0 µM 34% | [13]; at 1.2 µM 5% | [13]; at 3.7 µM 31% | [13]; at 11.0 µM 42% | [13]; at 33.0 µM 62% | [14]; [17] 16% | [14]; at 50.0 µM 14.9% | [15]; at 1.2 µM 1% | [15]; at 3.7 µM 2% | [15]; at 11.0 µM 7% | [15]; at 33.0 µM 34%

CCC(C)(C)c1ccc(Oc2cccc(C(=O)O)c2)cc1
active: [3]; at 100.0 µM 92% | [4]; at 50.0 µM 72.1% | [4]; at 100.0 µM 71% | [5]; at 33.0 µM 70% | [5]; at 50.0 µM 78.8% | [5]; at 100.0 µM 96% | [6]; at 100.0 µM 72% | [8]; at 33.0 µM 84% | [8]; at 100.0 µM 84% | [9]; at 50.0 µM 88% | [10]; at 50.0 µM 71.8% | [10]; at 100.0 µM 84% | [14]; at 50.0 µM 86.7%
inactive: [1]; at 1.2 µM -2% | [1]; at 3.7 µM -1% | [1]; at 11.0 µM 17% | [1]; at 33.0 µM 59% | [1]; at 100.0 µM 68% | [16]; at 1.2 µM -1% | [16]; at 3.7 µM -3% | [16]; at 11.0 µM 12% | [16]; at 33.0 µM 49% | [16]; at 100.0 µM 59% | [3]; at 1.2 µM -4% | [3]; at 3.7 µM -6% | [3]; at 11.0 µM 2% | [3]; at 33.0 µM 52% | [4]; at 1.2 µM 2% | [4]; at 3.7 µM -1% | [4]; [17] -2% | [4]; at 11.0 µM 25% | [4]; at 33.0 µM 55% | [4]; [18] 44% | [5]; at 1.2 µM -1% | [5]; at 3.7 µM 2% | [5]; [17] 19% | [5]; at 11.0 µM 25% | [5]; [18] 48% | [6]; at 1.2 µM -6% | [6]; at 3.7 µM -14% | [6]; at 11.0 µM 2% | [6]; at 33.0 µM 54% | [7]; [17] -1% | [7]; [18] 9% | [7]; at 50.0 µM 58.2% | [8]; at 1.2 µM -4% | [8]; at 3.7 µM -4% | [8]; at 11.0 µM 24% | [9]; [17] -27% | [9]; [18] 30% | [10]; at 1.2 µM -8% | [10]; at 3.7 µM -2% | [10]; [17] -17% | [10]; at 11.0 µM 23% | [10]; at 33.0 µM 68% | [10]; [18] 32% | [11]; at 1.2 µM -4% | [11]; at 3.7 µM -4% | [11]; at 11.0 µM 7% | [11]; at 33.0 µM 46% | [11]; at 100.0 µM 62% | [13]; at 1.2 µM 6% | [13]; at 3.7 µM 10% | [13]; at 11.0 µM 28% | [13]; at 33.0 µM 54% | [13]; at 100.0 µM 68% | [14]; [17] 10% | [14]; [18] 36% | [15]; at 1.2 µM 8% | [15]; at 3.7 µM 3% | [15]; at 11.0 µM 17% | [15]; at 33.0 µM 49% | [15]; at 100.0 µM 69%
